According to PubChem BioAssay AID463082 (The Scripps Research Institute Molecular Screening Center, 2010):
The campaign covered roughly 330,000 compounds. About 4,900 (1.5%) were called active.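 How the source made its calls: active means inhibition above the mean inhibition across the screen plus 3 SD (cut at about 25% in these data); inactive means the rest.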 Shown is part of a subset that was picked to be rich in actives.

Molecular target: Platelet-activating factor acetylhydrolase (Homo sapiens) (UniProt Q13093)
Sequence (Q13093 whole entry, looked up): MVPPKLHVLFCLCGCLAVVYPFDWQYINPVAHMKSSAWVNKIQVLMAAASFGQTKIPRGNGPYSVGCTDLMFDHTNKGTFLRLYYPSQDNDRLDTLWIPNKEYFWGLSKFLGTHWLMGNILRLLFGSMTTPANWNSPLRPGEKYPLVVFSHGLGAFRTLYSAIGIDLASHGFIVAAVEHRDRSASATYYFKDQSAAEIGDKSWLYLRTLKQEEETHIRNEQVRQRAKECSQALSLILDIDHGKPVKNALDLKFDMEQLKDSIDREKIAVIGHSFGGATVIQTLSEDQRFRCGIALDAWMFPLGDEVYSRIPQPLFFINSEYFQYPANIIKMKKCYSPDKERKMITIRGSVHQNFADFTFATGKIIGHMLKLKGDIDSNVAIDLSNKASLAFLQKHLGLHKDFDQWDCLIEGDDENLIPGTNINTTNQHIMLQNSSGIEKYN
Experiment: inhibition of plasma PAF acetylhydrolase – biochemical, fluorescence polarization, human, primary screen (AID 463082);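 further: inhibitors block binding of the rhodamine activity-based probe so polarization drops; 0% = enzyme with DMSO and 100% = wells lacking pPAFAH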
Conditions: recombinant pPAFAH, FP-rhodamine probe fluorescence polarization; at 3.39 µM; active compounds read high

SMILES	inhibition
Cc1ccc2cc(/C=N/Nc3ccc(C(=O)O)cc3)c(Cl)nc2c1	34% (active)
Cc1cccc(COc2ccccc2/C=N/Nc2ccc([N+](=O)[O-])cc2)c1	18% (inactive)
Cc1csc(SCC(=O)Nc2sccc2C#N)n1	11.3% (inactive)
CCOC(=O)[C@H]1[C@H]2COc3ccc(C)cc3[C@@H]2N2C(=O)CN(Cc3ccc(F)cc3)C(=O)[C@@]12C	-0.02% (inactive)
COc1cccc(CNc2nc(C(F)(F)F)nc3ccccc23)c1	2.55% (inactive)
CC1(C)CC(=O)C/C(=N\NC(=O)c2cccs2)C1	1.45% (inactive)
Cc1ccc(C2(C(F)(F)F)N=C3Sc4cc(C)cc(C)c4N3C(=O)N2)cc1 (stereo not given)	2.43% (inactive)
Cc1cc(C)cc(OCC(=O)OCC(=O)NC2CCCC2)c1	21.4% (inactive)
O=c1ccc2c(-c3ccccc3S(=O)(=O)O)c3ccc(O)c(O)c3oc-2c1O	70% (active)
Cc1ccc(NC(=O)N2CCC(c3nc4c(nnn4Cc4c(F)cccc4Cl)c(=O)[nH]3)CC2)cc1	27.7% (active)
O=C(COC(=O)Cc1ccc([N+](=O)[O-])cc1)NC1CCCCCC1	12.4% (inactive)
CC(C)c1ccc(-c2noc(C3CCCN(S(C)(=O)=O)C3)n2)cc1 (stereo not given)	26.1% (active)
O=C1COc2ccc(C(=O)COC(=O)c3cccnc3Cl)cc2N1	3.48% (inactive)
O=C(Nc1ccc(F)cc1)N1CCN(c2ccc(F)cc2)CC1	-4.2% (inactive)
COCCNC(=O)c1snc2ccc(Cl)cc12	-0.4% (inactive)
O=C(NC(=S)Nc1cccc2c(O)cccc12)c1cccc(Br)c1	8.85% (inactive)
O=C(C1CC(=O)N(c2ccc(Br)cc2)C1)N1CCCC1 (stereo not given)	2.26% (inactive)
Cc1cc(NC(=O)CSc2nnc(-c3ccco3)n2N)no1	1.38% (inactive)
CCCCN1C(=O)C(=O)N(CC(=O)Nc2cccc(C(C)=O)c2)C1=O	-0.13% (inactive)
Nc1cccc(S(=O)(=O)Nc2ccc(SC(F)F)cc2)c1	26.6% (active)
COc1cc(NC(=O)CCS(=O)(=O)c2ccc3c(c2)oc(=O)n3C)cc(OC)c1	3.91% (inactive)
O=C(COC(=O)c1ccccc1F)Nc1cc(S(=O)(=O)N2CCOCC2)ccc1N1CCCC1	5.42% (inactive)
CC(=O)Nc1ccc(Oc2ccc3c(c2)C(=O)NC3=O)cc1	-0.12% (inactive)
O=C(Nc1ccccc1C(=O)N1CCOCC1)c1ccc(CSc2ccccc2)cc1	4.67% (inactive)

SMILES	inhibition
CC(C)NC(=O)C(=O)NCCN1CCN(S(=O)(=O)c2ccc(Cl)cc2)CC1	2.1% (inactive)
O=C(NCc1cccc(Cl)c1)C1CCN(c2nnc(N3CCCC3=O)s2)CC1	3.53% (inactive)
CCOc1ccc(N2CC(C(=O)NCCN3C(=O)S/C(=C\c4cccnc4)C3=O)CC2=O)cc1 (stereo not given)	8.89% (inactive)
Cc1cc(C)cc(NC(=O)NCc2ccccn2)c1	1.23% (inactive)
O=C(NCCc1ccco1)c1nn(Cc2ccccc2)c(=O)c2ccccc12	1.41% (inactive)
O=C(CCCN1C(=O)CCC1=O)Nc1ccc(Cl)c(C(F)(F)F)c1	5.28% (inactive)
Cc1ccsc1C(=O)OCC(=O)Nc1cccc(F)c1	31.5% (active)
O=C(COC(=O)CNS(=O)(=O)c1ccc(F)c(F)c1F)NC1CCCC1	29.2% (active)
COC/C=C/C1=CC2=CC(=O)C(C)(OC(=O)CCC(=O)OC)C(=O)C2=CO1 (stereo not given)	32.3% (active)
CCN(Cc1ccccc1)C(=O)Cc1ccc(OC)c(S(=O)(=O)N2CCOCC2)c1	-1.51% (inactive)
S=C(NCCc1ccccc1)NCC1CCCO1 (stereo not given)	3.38% (inactive)
Cc1cccc(Cn2cnc3c(N)c(C)c(C)cc32)c1	9.5% (inactive)
O=C(CCC1CCCCC1)Nc1cc(C(F)(F)F)ccc1N1CCOCC1	37.1% (active)
COc1cc(-c2noc(C3CCCN(S(=O)(=O)c4cccc(Cl)c4)C3)n2)cc(OC)c1OC (stereo not given)	1.19% (inactive)
CCC(C)N(C(=O)Cn1nc(C)c([N+](=O)[O-])c1C)C1CCS(=O)(=O)C1 (stereo not given)	-1.29% (inactive)
Cc1ccccc1CN1C[C@@H]2C[C@@H](c3cn(C)nc3-c3ccccc3)N3CCC[C@@]23C1=O	8.05% (inactive)
O=C(N/N=C/c1cccnc1)c1cc2ccccc2cc1O	58% (active)
O=C(CC1C(=O)NCCN1CC(c1ccccc1)c1ccccc1)NCCc1cn[nH]c1 (stereo not given)	7.44% (inactive)
O=C(CNC(=O)c1cc(=O)[nH]c2ccccc12)Nc1ccc(F)c(F)c1	0.37% (inactive)
COc1cccc(CNC(=O)C2CCCN(S(=O)(=O)N3CC(C)CC(C)C3)C2)c1 (stereo not given)	2.82% (inactive)
COCCCNC(=O)CC1C[C@H](C(=O)N2CCCCC2)[C@@]2(CCc3ccccc3)c3[nH]c4ccccc4c3CCN2C1=O (stereo not given in full)	1.17% (inactive)
CC(=O)Nc1cccc(OCC(=O)/C=C2\N(C)c3ccccc3C2(C)C)c1	1.61% (inactive)
CCCCC(=O)Nc1ccc2c(c1)C(=O)NC2=O	34.6% (active)
Cn1c(=O)c(C(=O)Nc2ncccn2)c(O)c2ccccc21	1.18% (inactive)

SMILES	inhibition
CCCCN1C(=O)CCC(C(=O)O)C1c1ccc(OC)cc1 (stereo not given)	2.74% (inactive)
O=[N+]([O-])c1cc(S(=O)(=O)CCCN2CCOCC2)ccc1F	0.16% (inactive)
O=C(Cn1cc(C(F)(F)F)ccc1=O)Nc1ccc2c(c1)OCCO2	0.39% (inactive)
CCn1cc(C(=O)NCCC(=O)NCCO)c(=O)c2cc3c(cc21)OCO3	4.78% (inactive)
Cc1ccc(Nc2c(F)c(F)c(F)c(F)c2C(=O)O)c(C)c1	8.5% (inactive)
CCC(C)Cn1c(O)cc2nn(-c3nc4ccccc4s3)c(=O)c-2c1C (stereo not given)	49.8% (active)
O=C(Nc1ccc(C(F)(F)F)cc1)c1cccc(-n2cnnn2)c1	-6.56% (inactive)
COC(=O)c1c(NC(=O)CCN2CCOCC2)sc2c1CCCC2	7.3% (inactive)
CC(C)(C)OC(=O)C[C@H]1C/C=C\C[C@@H](CC(=O)N[C@H](CO)Cc2ccccc2)C(=O)NC[C@@H](c2ccccc2)OC1=O	1.87% (inactive)
O=C(NOCc1ccccc1)c1cccc([N+](=O)[O-])c1	7.75% (inactive)
CN(Cc1cccs1)C(=O)CN1C(=O)c2ccccc2S1(=O)=O	4.08% (inactive)
COCC(C)NC(=O)c1ccc(-n2nc(C(F)(F)F)cc2-c2cccs2)cc1 (stereo not given)	35.9% (active)
Cc1ccccc1C(=O)NC(=S)Nc1ccc(N2CCN(C(=O)c3ccccc3)CC2)cc1	8.73% (inactive)
Cc1ccc(-n2c(C)cc(/C=N\NC(=O)CC(=O)NC(C)C)c2C)cc1	1.94% (inactive)
COc1ccc(CCNC(=O)Cc2ccc(C)cc2)cc1OC	0.86% (inactive)
CC(NS(=O)(=O)c1ccc(OCC(=O)N2CCCC2)cc1)c1ccccc1 (stereo not given)	14.5% (inactive)
COc1cccc(/C=C2\Sc3ccc(C(=O)NCC4CCCO4)cc3N(C)C2=O)c1 (stereo not given)	8.27% (inactive)
CCc1nnc(NC(=O)C2CC(=O)N(c3ccc4c(c3)OCCO4)C2)s1 (stereo not given)	2.68% (inactive)
O=C(NCc1ccc(F)cc1)C(c1ccccc1)N(C(=O)c1csnn1)C1CC1 (stereo not given)	-2.59% (inactive)
CC(C)Oc1c(Br)cc(Br)cc1/C=N/NC(N)=S	1.45% (inactive)
CC1=C(/C=C/C(C)=C/C=C/C(C)=C/C=C/C=C(C)/C=C/C=C(C)/C=C/C2=C(C)CCCC2(C)C)C(C)(C)CCC1	18.3% (inactive)
C=CCn1c(Oc2ccc(C(=O)OC)cc2)nc2c1c(=O)n(C)c(=O)n2C	-2.33% (inactive)
